# Rows were chosen to be rich in hits. Some 2.4% of all compounds tested hit in one or more screens of this group.
# D2 ag-1: HTS Assay for Allosteric Agonists of the Human D2 Dopamine Receptor: Primary Screen for Agonists; AID 485358, 2010; D(2) dopamine receptor (Homo sapiens), P14416; 0.53% of 340,000 active; activation, % at 2 µM; HEK293 T-REx D2 cells, calcium flux agonist mode;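 active = activation over 3 SD above normal in the single-dose calcium agonist read, cut at about 30% in these data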; note: 0% is about no effect
# Target sequence (P14416 whole entry, looked up): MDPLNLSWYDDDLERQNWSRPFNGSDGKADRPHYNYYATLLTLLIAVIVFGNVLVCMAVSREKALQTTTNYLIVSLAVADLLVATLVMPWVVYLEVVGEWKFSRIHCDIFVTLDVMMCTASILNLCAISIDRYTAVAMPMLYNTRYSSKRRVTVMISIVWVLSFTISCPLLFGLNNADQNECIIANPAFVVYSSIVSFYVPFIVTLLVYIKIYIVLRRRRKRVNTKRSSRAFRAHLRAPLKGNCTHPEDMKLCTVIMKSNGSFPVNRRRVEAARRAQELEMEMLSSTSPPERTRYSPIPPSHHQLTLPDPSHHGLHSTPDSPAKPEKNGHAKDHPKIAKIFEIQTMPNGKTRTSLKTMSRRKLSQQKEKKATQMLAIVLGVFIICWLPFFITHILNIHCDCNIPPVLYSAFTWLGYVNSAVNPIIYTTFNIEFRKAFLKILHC
#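 In this primary screen, compounds producing a positive calcium signal within 180 s of addition to tetracycline-induced, force-coupled HEK293 Trex D2 cells are flagged; cells are dye-loaded with a no-wash calcium kit beforehand.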
# D2 ag-2: Beta-Arrestin HTS for Positive Allosteric Modulators of the Human D2 Dopamine Receptor: Agonists | AID 624465, 2012 | DiscoveRx PathHunter D2 beta-arrestin, luminescence, 90 min; 100% = 57 uM dopamine signal | activation, % (no concentration beside the values) | 0.084% of 360,000 active | D(2) dopamine receptor (Homo sapiens), P14416; in the data active = activation above about 40%; inconclusive = between about 15% and that limit
#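 DiscoveRx PathHunter D2 beta-arrestin cells (2,100/well) attached overnight, then compound-stimulated 90 min at 37 C in HBSS/10 mM HEPES/0.1% Tween-20 buffer; beta-galactosidase complementation read by luminescence after 1 h at ambient temperature. Dopamine 57 uM final (EC100) as control.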
# D2 antagonist: HTS Assay for Allosteric Antagonists of the Human D2 Dopamine Receptor: Primary Screen for Antagonists | HEK293 TREx D2 cells, calcium flux, dopamine EC80 | 2% of 340,000 active | inhibition, % at 10 µM; in the data active = inhibition above about 30%; inactive = below that, where a call was filed; note: 0% is about no effect
#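 Tetracycline-induced HEK293 T-REx cells expressing D2 force-coupled to calcium signalling were dye-loaded, exposed to compound for 180 s, then challenged with an EC80 of dopamine; calcium flux was followed kinetically for a further 180 s.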
# D2 PAM-1: Beta-Arrestin HTS for Positive Allosteric Modulators of the Human D2 Dopamine Receptor: Potentiators. D(2) dopamine receptor (Homo sapiens), P14416. DiscoveRx D2 beta-arrestin cells, luminescence, 90 min; 100% = 57 uM dopamine signal. potentiation, % (concentration not given with the values). 0.23% of 360,000 active. AID 624464, 2012; in the data active = potentiation above about 50%; inconclusive = mostly about 30% to 49%
#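 D2 cells co-treated with compound plus 50 nM dopamine (EC20) for 90 min at 37 deg C to detect potentiation. Beta-arrestin recruitment was read as enzyme-fragment luminescence after 1 h at ambient temperature. Full response was set by 57 uM dopamine.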
# D2 PAM-2: HTS Assay for Positive Allosteric Modulators of the Human D2 Dopamine Receptor: Primary Screen for Potentiators; potentiation, % at 10 µM; D(2) dopamine receptor (Homo sapiens), P14416; 0.34% of 340,000 active; AID 485347, 2010; HEK293 T-REx D2, calcium flux, EC20 dopamine potentiation;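 active = potentiation over 3 SD above the plate norm, cut at about 30% in these data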; note: 0% is about no effect
#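 Primary screen. Calcium kinetics in induced HEK293 T-REx D2 cells: compound pre-addition 180 s, EC20 dopamine, 180 s more.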
# Starred values were filed as active, the others as inactive; u = inconclusive; x = not tested or not shown; ! = a repeat was not active.
SMILES,D2 ag-1,D2 ag-2,D2 antagonist,D2 PAM-1,D2 PAM-2
CCOc1ccccc1CNC(=O)c1sc2ncccc2c1-n1cccc1,0.4,x,x,x,7.0
Clc1cccc(OCCCN2CCCC2)c1Cl,0.4,-4.8,51.6*,-13.7,-22.9
COc1ccc(O)c(C(=O)c2cc(C(=O)NCCc3ccccc3)c(=O)n(CCc3ccccc3)c2)c1,1.8,14.4,-8.3,69.3*,4.0
COc1ccc(CNC(=O)CCn2cccn2)cc1,x,x,x,x,1.6
CS(=O)(=O)c1ccc2nc(NC(=O)c3cc([N+](=O)[O-])cc([N+](=O)[O-])c3)sc2c1,0.5,u,7.0,99.2*,0.9
Cc1ccc(C2c3c(-c4cc(C)ccc4O)n[nH]c3C(=O)N2Cc2ccco2)cc1 (stereo unspecified),-0.4,x,x,x,0.4
Oc1ccc(/C=N/N=C/c2ccc(O)c(O)c2)cc1O,-0.4,10.1,11.7,4.1,6.9
Cc1c(NC(=O)c2sc3ccccc3c2Cl)cccc1-c1nc2ccccc2o1,0.4,x,x,x,-1.7
N#Cc1c(N)sc(=S)c2c1CCN(Cc1ccccc1)C2,0.8,x,31.6*,x,9.8
Cc1cc(=O)oc2cc(OCC(=O)NCc3ccco3)ccc12,-0.5,1.7,0.3,2.1,34.6*
O=C(NCc1cccs1)C1CC(=O)N(Cc2ccccc2)C1 (stereo unspecified),x,-1.8,x,-1.3,x
COc1cccc(CNC(=O)c2sc3ncccc3c2-n2c(C)ccc2C)c1OC,-1.4,x,x,x,14.4
O=C(COC(=O)c1ccc(Cl)c(S(=O)(=O)N2CCCCC2)c1)NCC1CCCCC1,-0.8,-1.4,43.8*,-1.6,-7.3
O=C(Nc1ccc(OC(F)(F)F)cc1)c1ccc2nc[nH]c2c1,1.2,4.0,61.7*,13.2,-9.2
CCn1nnnc1-c1ccc(OC)c(S(=O)(=O)Nc2ccc(C)c(C)c2)c1,-0.1,2.1,-17.9,-19.4,-1.9
CC1CCN(CCCCOc2ccc([N+](=O)[O-])cc2)CC1,-0.4,-1.0,2.4,-16.3,-19.3
Cc1ccc(C2=CC(=O)C[C@H](c3ccc(F)cc3)C2)cc1,0.2,-6.9,7.5,-6.7,16.4
COC(=O)CCC(=O)OC1(C)C(=O)C=C2C=C(C3CC3)N(CC3CC3)C=C2C1=O (stereo unspecified),4.4,7.4,16.8,17.5,-13.2
CCCCOC(=O)c1ccc(NC(=O)CC2NCCNC2=O)cc1 (stereo unspecified),-0.1,x,x,x,5.0
O=C(C1CC1)N1CCc2cc(Br)cc(S(=O)(=O)N3CCN(c4ccccn4)CC3)c21,1.4,-2.0,46.4*,9.8,-0.5
CC(=O)CC1(O)C(=O)N(Cc2ccccc2)c2ccccc21 (stereo unspecified),0.2,-0.3,61.4*,7.2,-24.8
O=C(Nc1ccc(F)cc1)C(c1ccccc1)N1CCN(S(=O)(=O)c2ccc3ccccc3c2)CC1 (stereo unspecified),1.1,0.6,36.9*,-10.1,-2.5
O=C1CN(C(=O)c2ccc(S(=O)(=O)N3CCCC3)cc2)C(c2ccccc2)c2cc(Br)ccc2N1 (stereo unspecified),0.5,x,x,x,13.6
COC(=O)C1CCN(S(C)(=O)=O)CC1,1.1,-3.9,-14.5,-4.3,42.2*
NC(=O)C1CCN(Cc2ccc(OCc3ccccc3)cc2)CC1,0.9,-6.0,-4.8,-5.9,12.2
SMILES,D2 ag-1,D2 ag-2,D2 antagonist,D2 PAM-1,D2 PAM-2
Cc1ccc(-n2ncc(C(=O)NCc3ccco3)c2C2CCN(C(=O)OC(C)(C)C)CC2)c(C)c1,0.0,x,x,x,4.6
COc1cc(NC(=O)CCC(=O)Nc2ccc3nc(N4CCOCC4)cc(C)c3c2)cc(OC)c1OC,-0.9,-4.2,30.9*,-10.4,-20.3
COc1ccc(CNc2nc(NCc3ccc(OC)cc3)c3[nH]cnc3n2)cc1,0.0,6.0,41.6*,17.6,3.5
COc1ccc2c(c1)CCc1sc(NC(=O)c3ccco3)nc1-2,-0.8,4.6,-2.2,4.0,30.2*
O=c1c2ccccc2nc(-c2ccoc2)n1CCc1ccccc1,-0.2,-3.0,1.5,-0.1,62.4*
O=C(CCn1c(=O)sc2ccccc21)NCc1cccs1,-0.6,-1.1,32.2*,-14.3,-5.6
CC(=O)c1ccc(NC(=O)CN2CCN(CC(=O)Nc3ccc(C(C)=O)cc3)CC2)cc1,1.7,2.9,13.7,2.9,-0.7
CC1(C)CC(NCCN2CCN(C3=CC(=C(C#N)C#N)CC(C)(C)C3)CC2)=CC(=C(C#N)C#N)C1,-0.9,-1.6,-0.8,-8.3,19.6
COC(=O)C1CCN(S(=O)(=O)c2ccc(NC(C)=O)cc2)CC1,1.2,-3.7,-16.8,-18.6,2.5
CN(C1CCCCC1)S(=O)(=O)c1ccc2c(c1)c(=O)c(C(=O)NCCc1ccc(Cl)cc1)cn2C,6.4,x,x,x,28.3
COC(=O)/C(=C/Nc1ccc(O)cc1)[N+](=O)[O-],0.4,9.9,-9.4,85.7*,3.6
Cc1ccc(CCNC(=O)CCNS(=O)(=O)c2ccc3c(c2)oc(=O)n3C)cc1,-0.1,-3.1,x,-0.2,-10.8
Cc1cc(NC(=O)CN2CC(C)OC(C)C2)n(-c2nc3ccccc3s2)n1 (stereo unspecified),0.1,-1.6,34.3*,-12.5,9.1
CN=C1CC(C)(C)CC(=O)/C1=C(/O)CCCN1C(=O)c2ccccc2C1=O,-0.3,-3.1,7.9,-2.0,-10.5
CCN(CC)S(=O)(=O)c1ccc2c(c1)N(CC(=O)Nc1cccc(C#N)c1)C(=O)CO2,-1.2,x,x,x,-3.6
CCOC(=O)c1cc(C)[nH]c1C,0.1,-19.6,-8.5,-9.8,8.6
COc1ccc(-c2cc(C(F)(F)F)n3ncc(C(=O)N4CCc5ccccc5C4)c3n2)cc1,1.3,-1.2,-8.2,-5.0,1.6
CCN(CC)c1ccc(/C=C/c2cc(-c3ccccc3)c3ccccc3n2)cc1,53.8*,1.9,43.3*,-2.6,-5.9
CC(=O)Nc1sc2c(c1CN1CCN(c3ccccn3)CC1)CCCC2,16.1,-2.6,-9.7,-30.7,-24.1
CCS(=O)(=O)Nc1cccc(C2=NN(S(=O)(=O)c3ccc(F)cc3)C(c3cccs3)C2)c1 (stereo unspecified),4.0,-1.5,4.3,-6.5,-1.3
Cc1ccc(C(=O)N2CCOCC2)cc1S(=O)(=O)Nc1cccc(C)c1C,0.4,-1.6,41.6*,-2.0,-0.9

# Screening results as filed in PubChem BioAssay.
